IDE exosite inh: displaces the probe from the exo-site of human IDE. P14735. purified IDE, FL-6b probe fluorescence polarization; active compounds read low. z-score at 20 µM. 6.3% of 17,000 active. AID 1259349;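 active = z-score of -3 or lower, meaning strong loss of probe binding signal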;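 note: His-tagged human IDE residues 42-1019 made in E. coli with 30 nM FL-6b probe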
Target sequence (P14735 42-1019 limits assumed): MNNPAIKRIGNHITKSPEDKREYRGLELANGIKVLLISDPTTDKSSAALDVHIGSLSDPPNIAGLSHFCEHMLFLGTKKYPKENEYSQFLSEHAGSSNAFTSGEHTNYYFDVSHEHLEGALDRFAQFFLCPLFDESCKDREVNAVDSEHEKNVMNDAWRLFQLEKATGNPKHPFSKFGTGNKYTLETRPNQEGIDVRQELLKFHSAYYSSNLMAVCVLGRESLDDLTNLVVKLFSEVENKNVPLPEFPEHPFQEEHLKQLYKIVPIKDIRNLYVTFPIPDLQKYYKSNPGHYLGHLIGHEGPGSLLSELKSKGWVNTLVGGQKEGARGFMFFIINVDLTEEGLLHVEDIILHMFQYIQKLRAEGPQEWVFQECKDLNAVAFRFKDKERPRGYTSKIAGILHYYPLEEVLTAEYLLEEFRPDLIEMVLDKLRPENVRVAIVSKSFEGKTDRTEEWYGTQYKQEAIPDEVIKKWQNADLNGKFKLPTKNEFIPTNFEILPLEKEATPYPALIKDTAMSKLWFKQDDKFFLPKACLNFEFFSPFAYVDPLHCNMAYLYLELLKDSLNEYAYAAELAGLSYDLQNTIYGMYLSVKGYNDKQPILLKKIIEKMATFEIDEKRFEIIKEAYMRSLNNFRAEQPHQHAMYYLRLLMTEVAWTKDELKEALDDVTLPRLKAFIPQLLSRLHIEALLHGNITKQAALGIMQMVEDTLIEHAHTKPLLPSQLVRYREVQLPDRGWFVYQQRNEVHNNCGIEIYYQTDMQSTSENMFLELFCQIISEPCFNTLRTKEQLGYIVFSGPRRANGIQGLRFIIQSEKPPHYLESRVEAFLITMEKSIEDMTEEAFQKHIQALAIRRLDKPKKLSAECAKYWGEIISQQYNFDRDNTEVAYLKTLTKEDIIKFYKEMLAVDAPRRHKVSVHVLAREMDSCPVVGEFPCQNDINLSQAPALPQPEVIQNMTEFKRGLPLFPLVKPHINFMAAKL
Starred values were filed as active, the others as inactive; ! = a repeat was not active. This is one part of a sample in which hits are shown more often than they occur.

SMILES	IDE exosite inh
COc1ccccc1-c1ccc([C@H]2[C@@H](CO)N3CCCCN(C(=O)NC4CCCC4)C[C@@H]23)cc1	-9.3*
O=C(Nc1ccc(F)cc1)N1CCCCN2[C@H](C1)[C@H](c1ccc(C3=CCCCC3)cc1)[C@@H]2CO	0.6
O=C(Nc1ccccc1Cl)N1C[C@@H]2[C@H](c3ccccc31)[C@@H](CO)N2C(=O)c1cccnc1	2.8
OC[C@H]1[C@H](c2ccc(-c3ccccc3)cc2)[C@H]2CN(CCC(F)(F)F)CCCCN21	0.51
COc1cccc(-c2ccc([C@H]3[C@H](CO)N4C(=O)CN(C(=O)c5ccncc5)C[C@@H]34)cc2)c1	-4.6*
O=C(Cc1ccccc1)N1CC(=O)N2[C@@H](CO)[C@H](c3ccc(-c4cccc(F)c4)cc3)[C@@H]2C1	-2.4
O=C(C1CCCCC1)N1CC(=O)N2[C@H](C1)[C@@H](c1ccc(C#CCc3ccccc3)cc1)[C@@H]2CO	1.7
COc1cccc(C#Cc2ccc([C@@H]3[C@H]4CN(C(=O)c5ccccc5)CC(=O)N4[C@H]3CO)cc2)c1	3.7
Cc1ccc(S(=O)(=O)Nc2ccc3c(c2)C(=O)N([C@@H](C)CO)C[C@H](C)[C@@H](CN(C)S(=O)(=O)c2cccs2)OCCCC[C@H](C)O3)cc1	0.93
CN(C)C(=O)c1ccc(-c2ccc([C@H]3[C@@H](CO)N4C(=O)CN(C(=O)C5CCCC5)C[C@H]34)cc2)cc1	4.1
O=C(NC1CCCC1)N1CC(=O)N2[C@H](CO)[C@H](c3ccc(-c4ccncc4)cc3)[C@@H]2C1	0.54
O=C(c1cccnc1)N1CC(=O)N2[C@H](C1)[C@H](c1ccc(/C=C/c3ccccc3)cc1)[C@@H]2CO	-4.5*
CO[C@H]1CN(C)C(=O)c2cc(NC(=O)c3ccc(Oc4ccccc4)cc3)ccc2OC[C@H](C)NC[C@H]1C	-14*!
COCC(=O)N1[C@@H](C#N)[C@@H](c2ccccc2)[C@@H]1CO	1.6
COc1cccc(-c2ccc(C3[C@H]4CNC[C@@H]3N4C(=O)Nc3ccc(C(F)(F)F)cc3)cc2)c1 (some centres not stated)	2.1
CCCC(=O)N1CCC2(CC1)CN(Cc1ccc(Cl)cc1)[C@H](CO)c1[nH]c3cc(OC)ccc3c12	-3.6*
Cc1cccc(-c2ccc([C@H]3[C@H]4CN(S(=O)(=O)c5cn(C)cn5)CCCCN4[C@H]3CO)cc2)c1	1.4
N#C[C@H]1N[C@H](CO)[C@H]1c1ccc(-c2ccccc2F)cc1	4.7
CCCNC(=O)N1[C@H](CNC(=O)c2ccccc2)[C@@H](c2ccccc2)[C@@H]1CO	2.2
COCC#Cc1ccc([C@@H]2[C@@H](CO)N3CCCCN(Cc4cccnc4)C[C@@H]23)cc1	-1.1
O=C(C[C@@H]1CC[C@@H]2[C@H](COC[C@@H](O)CN2C(=O)Nc2ccccc2)O1)NCc1ccccc1F	-0.31
CC(C)[C@H]1C(=O)NCCC=CC[C@H](C)Oc2ccccc2C(=O)N1C (mixture of isomers)	0.33
C[C@@H]1CCCCO[C@H](CN(C)C(=O)Nc2ccc(C(F)(F)F)cc2)[C@H](C)CN([C@H](C)CO)C(=O)c2cc(NS(=O)(=O)c3cn(C)cn3)ccc2O1	1
CN(C)CC#Cc1ccc([C@@H]2[C@H]3CN(C(=O)CN(C)C)CCCCN3[C@H]2CO)cc1	1.7
CC(C)C#Cc1ccc([C@@H]2[C@@H](CO)N3C(=O)CN(C(=O)c4ccccn4)C[C@H]23)cc1	2.7
SMILES	IDE exosite inh
O=C(c1ccc2c(c1)OCO2)N1C[C@@H]2N[C@H](C1)C2c1ccc(-c2ccccc2F)cc1 (some centres not stated)	-2.8
COc1cccc(C#Cc2ccc([C@H]3[C@H](CO)N4C(=O)CN(S(=O)(=O)c5ccccc5C)C[C@@H]34)cc2)c1	0.37
C[C@@H]1CCCCO[C@@H](CN(C)S(=O)(=O)c2cn(C)cn2)[C@@H](C)CN([C@@H](C)CO)C(=O)c2cc(NC(=O)Nc3cccc4ccccc34)ccc2O1	-4.2*
CN1C(=O)c2cc(NS(C)(=O)=O)ccc2OC[C@H]2O[C@@H](CC(=O)NCc3ccccc3)CC[C@@H]21	0.18
Cc1ccc(-c2ccc([C@H]3[C@@H](CO)N4C(=O)CN(C(=O)Nc5ccc(F)cc5)C[C@H]34)cc2)cc1	1.6
C[C@H]1COCc2cnnn2CC[C@@H](Cc2ccccc2)C(=O)N1	-0.73
COc1cccc(C#Cc2ccc([C@@H]3[C@@H](CO)N4C(=O)CN(C(=O)Cc5cccnc5)C[C@H]34)cc2)c1	-2.3
O=C(c1ccccn1)N1CC(=O)N2[C@H](C1)[C@@H](c1ccc(-c3cccc(F)c3)cc1)[C@@H]2CO	-7.7*
COCC(=O)N1CCCCN2[C@H](CO)[C@H](c3ccc(-c4ccc(C)cc4)cc3)[C@@H]2C1	1.9
COc1ccccc1-c1ccc([C@@H]2[C@H](C#N)N[C@@H]2CO)cc1	-9.3*
O=C(Nc1ccccc1F)N1CC(=O)N2[C@H](CO)[C@H](c3ccc(C#Cc4ccc(F)cc4)cc3)[C@@H]2C1	0.19
C[C@@H]1CN([C@H](C)CO)C(=O)c2cc(NC(=O)C3CC3)ccc2O[C@H]1CN(C)S(=O)(=O)c1ccccc1	-3.5*
Cc1cccc(-c2ccc([C@@H]3[C@@H](CO)N4C(=O)CN(C(=O)c5ccccc5)C[C@@H]34)cc2)c1	-5.2*
C[C@H]1CN([C@@H](C)CO)C(=O)c2ccccc2-c2ccccc2CO[C@H]1CN(C)C(=O)c1cc(Cl)cc(Cl)c1	-0.89
O=C1[C@@H](Cc2ccc(F)cc2)CCn2cc(nn2)COC[C@H]2CCCN12	-0.42
C/C=C/c1ccc([C@@H]2[C@H](CO)N3CCCCN(C(=O)Nc4cc(F)ccc4F)C[C@@H]23)cc1	1.2
O=C(c1ccccc1F)N1CC2(C1)[C@H](c1ccccc1)[C@@H](CO)N2CC1CCOCC1	-0.62
O=C(Cc1ccccn1)N1CC(=O)N2[C@@H](CO)[C@H](c3ccc(-c4ccccc4)cc3)[C@@H]2C1	-1.5
COc1ccc(NC(=O)N2CCCCN3[C@H](CO)[C@@H](c4ccc(C5=CCCCC5)cc4)[C@H]3C2)cc1	4.1
O=C(Cc1ccccc1)N1CC(=O)N2[C@H](C1)[C@@H](c1ccc(-c3ccccc3)cc1)[C@@H]2CO	-2.1
COc1cccc(C(=O)N2C[C@H]3[C@@H](c4ccccc42)[C@@H](CO)N3C(=O)c2cccc(F)c2)c1	2.3
CCCC#Cc1ccc([C@H]2[C@@H](CO)N3C(=O)CN(C(=O)Cc4cccnc4)C[C@H]23)cc1	-3
CO[C@H](CN(C)Cc1cc(F)ccc1F)[C@H](C)CN([C@H](C)CO)S(=O)(=O)c1ccc(C)cc1	0.57
CC(C)NC(=O)N1CCCCN2[C@H](CO)[C@H](c3ccc(C#Cc4ccccc4)cc3)[C@H]2C1	-5*
COc1ccc2c3c([nH]c2c1)[C@H](CO)N(CC1CC1)CC31CCN(S(=O)(=O)c2cccc(F)c2)CC1	-0.52
COc1cccc(CNC(=O)C[C@H]2CC[C@H]3[C@H](COc4ccc(NC(=O)c5cccs5)cc4C(=O)N3C)O2)c1	-0.3
COCC(=O)N1C[C@@H](C)[C@H](OC)CN(C)C(=O)c2ccc(NC(=O)Nc3cccc(F)c3)cc2OC[C@@H]1C	-0.36
CCCNC(=O)N1CC(=O)N2[C@H](CO)[C@@H](c3ccc(C#Cc4ccc(F)cc4)cc3)[C@@H]2C1	4.3
O=C(C[C@@H]1CC[C@H]2[C@@H](COC[C@@H](O)CN2S(=O)(=O)c2cccc(Cl)c2)O1)N1CCOCC1	1.5
O=C(NC1CCCCC1)N1[C@@H]2CNC[C@H]1C2c1ccc(-c2ccccc2F)cc1 (some centres not stated)	-0.085
